Compound activity: PubChem BioAssay, National Center for Advancing Translational Sciences (NCATS)
A selection: hits, their analogues and other compounds. The true share with any hit is near 10%.
FLuc inh = Firefly luciferase inhibition profiling of diverse chemical library using quantitative high-throughput screening; 2.5% of 76,000 active; purified P. pyralis luciferase, luminescence, biochemical; AID 1347043, 2019; Potency, µM (highest dose often 115 µM), actives largely listed as inhibitors; further: nearly all actives have a fitted effect of over 65% in size
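Purified 10nM P. pyralis luciferase with 10uM D-luciferin and 10uM ATP in 50mM Tris acetate pH 7.5, 10mM Mg acetate, 0.01% Tween-20, 0.05% BSA. qHTS titration; luminescence read by CCD imager.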
3T3 cytotox = Cytotoxic Profiling in NIH 3T3 Cell Line of Diverse Libraries Using Quantitative High-Throughput Screening; NIH 3T3 viability, CellTiter-Glo ATP luminescence, 48-72 h; Potency, µM (titrated, usually from 96.7 µM), hits mostly inhibitors; 4.3% of 94,000 active; AID 1345082, 2018; further: nearly all actives have a fitted effect of over 55% in size
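Luminescent ATP readout (CellTiter-Glo, 10 min RT) after 48 or 72 hr compound exposure of NIH 3T3 cells seeded at 400 cells/well in 1536-well format; quantitative HTS.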
HEK293 tox = Cytotoxic Profiling in HEK 293 Cell Line of Diverse Libraries Using Quantitative High-Throughput Screening | HEK 293 viability, ATP luminescence (CellTiter-Glo), 48-72 h | Potency, µM (highest dose often 115 µM), hits mostly inhibitors | 6.6% of 94,000 active | AID 1345083, 2018; further: nearly all actives have a fitted effect of over 60% in size
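250 HEK 293 cells/well; compound by pintool; incubated 48 or 72 hr at 37 degree Celsius; CellTiter-Glo added, 10 min RT, luminescence imaged.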
NPR1 antag = Natriuretic polypeptide receptor (hNpr1) antagonism - Primary qHTS. HEK293 hNpr1 GloSensor cGMP, ANP-stimulated luminescence. Potency, µM (series often up to 46.3 µM), hits mostly inhibitors. 1.6% of 76,000 active; calls by dose curve; further: nearly all actives have a fitted effect of over 60% in size
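Compound pre-incubated 30 min at room temperature on GloSensor-loaded HEK293 cells stably carrying hNpr1 and the pGS-40F cGMP biosensor. Stimulation uses hNppA at 0.1 nM final; luminescence is taken at baseline and 20 min post-agonist.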
GPT2 inhibitor = Primary qHTS assay for inhibitors of Glutamate pyruvate transaminase 2 (GPT2). Alanine aminotransferase 2 (Homo sapiens), Q8TD30. Recombinant GPT2, coupled pyruvate oxidase/HRP Amplex Red fluorescence. Potency, µM (top dose mostly 57.7 µM), usual class: inhibitors. 0.25% of 100,000 active; further: nearly all actives have a fitted effect of over 60% in size
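Recombinant GPT2 (10ng/uL) with 250uM a-KG and 2mM L-alanine, 30 min at room temperature, in HEPES pH 7.5 buffer. Pyruvate detected by pyruvate oxidase/HRP/Amplex Red fluorescence after 30 min in the dark; AOA (50uM) as positive control.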
Npr1 antag conf = Natriuretic polypeptide receptor (hNpr1) antagonism - Confirmation. shares compounds with NPR1 antag. HEK293 hNpr1 cGMP GloSensor luminescence, ANP-stimulated. Potency, µM (top dose mostly 57.6 µM), most hits filed as inhibitors. 76% of 1,400 active. AID 1347044, 2019; calls by dose curve; further: nearly all actives have a fitted effect of over 70% in size
NPR2 antag = Natriuretic polypeptide receptor (hNpr2) antagonism - Subtype selectivity assay | shares compounds with NPR1 antag | HEK293 hNpr2 GloSensor cGMP luminescence, CNP-stimulated | Potency, µM (top dose mostly 57.6 µM), actives largely listed as inhibitors | 67% of 1,400 active; calls by dose curve; further: nearly all actives have a fitted effect of over 70% in size
Target sequence (P20594 whole entry, looked up): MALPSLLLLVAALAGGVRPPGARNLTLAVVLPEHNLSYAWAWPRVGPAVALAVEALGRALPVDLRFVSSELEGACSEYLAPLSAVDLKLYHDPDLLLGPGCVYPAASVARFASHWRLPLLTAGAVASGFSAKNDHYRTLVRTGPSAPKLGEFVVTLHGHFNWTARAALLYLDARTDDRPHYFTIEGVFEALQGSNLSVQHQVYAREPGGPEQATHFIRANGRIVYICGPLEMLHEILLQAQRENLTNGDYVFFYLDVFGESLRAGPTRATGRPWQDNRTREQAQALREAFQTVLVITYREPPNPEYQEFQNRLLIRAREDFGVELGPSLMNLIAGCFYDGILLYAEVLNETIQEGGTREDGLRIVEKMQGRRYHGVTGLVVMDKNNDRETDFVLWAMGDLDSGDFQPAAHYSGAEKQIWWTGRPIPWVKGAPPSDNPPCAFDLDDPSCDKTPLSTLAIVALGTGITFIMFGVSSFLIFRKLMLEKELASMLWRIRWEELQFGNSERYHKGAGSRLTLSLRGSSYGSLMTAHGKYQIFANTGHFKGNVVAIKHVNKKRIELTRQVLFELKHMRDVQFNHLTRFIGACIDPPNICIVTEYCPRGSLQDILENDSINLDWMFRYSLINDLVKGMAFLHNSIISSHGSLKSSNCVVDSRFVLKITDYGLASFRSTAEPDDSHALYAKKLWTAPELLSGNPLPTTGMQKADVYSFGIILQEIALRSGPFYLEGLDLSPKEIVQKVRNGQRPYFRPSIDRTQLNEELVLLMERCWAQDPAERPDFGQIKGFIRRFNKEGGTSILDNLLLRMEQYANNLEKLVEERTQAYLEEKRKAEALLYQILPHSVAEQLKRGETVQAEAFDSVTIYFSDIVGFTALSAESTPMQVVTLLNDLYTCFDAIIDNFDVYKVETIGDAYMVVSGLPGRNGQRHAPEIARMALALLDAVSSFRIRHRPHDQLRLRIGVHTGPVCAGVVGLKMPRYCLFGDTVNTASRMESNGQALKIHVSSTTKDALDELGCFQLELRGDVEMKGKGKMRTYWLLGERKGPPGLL
FLuc counter = Natriuretic polypeptide receptor (hNpr1) antagonism - Confirmation firefly luciferase (FLuc) inhibition counterscreen | Potency, µM (highest dose often 57.6 µM), usual class: inhibitors | AID 1347047, 2019 | shares compounds with NPR1 antag | purified FLuc enzyme, luminescence, Km substrate | 0.7% of 1,400 active
GloSensor ctrl = Natriuretic polypeptide receptor (hNpr1) antagonism - Counterscreen GloSensor control cell line | shares compounds with NPR1 antag | HEK293 GloSensor cGMP, SNP-stimulated, luminescence | Potency, µM (series often up to 57.6 µM), hits mostly inhibitors | 69% of 1,400 active | AID 1347051, 2019; calls by dose curve; further: nearly all actives have a fitted effect of over 70% in size
Numbers stand for hits; n = inactive; u = inconclusive; x = not tested or not shown. Unless noted, the call rests on the fitted dose curve; in most records, active means well fitted curve in the direction sought with a large enough effect; inconclusive means small, poorly fitted or top-dose-only effect, or another doubt; inactive means no such curve, though single readings can be large; an effect the other way counts as inactive or inconclusive.

SMILES | FLuc inh | 3T3 cytotox | HEK293 tox | NPR1 antag | GPT2 inhibitor | Npr1 antag conf | NPR2 antag | FLuc counter | GloSensor ctrl
O=C(CNC(=O)c1ccc(-c2cccc(C(F)(F)F)c2)cc1)NCCc1ccc(Cl)cc1 | x | n | n | x | n | x | x | x | x
CCCc1noc(-c2cn(C3CCN(C(=O)c4cccs4)CC3)nn2)n1 | n | n | n | n | n | x | x | x | x
CN1C[C@@H](NC(=O)Nc2ccc(Cl)cc2)C[C@H]1c1nc(-c2ccc(F)cc2)no1 | n | u | 32µM | 32µM | n | 13µM | 20µM | n | 13µM
Cc1nn(-c2cccc(Br)c2)c(C)c1[C@@H]1C=C[C@@H](NC(=O)CCCC(=O)O)C1 | n | n | n | n | n | x | x | x | x
O=C(Nc1ccc(Cl)cc1)c1cc2n(n1)CC(c1ccc3c(c1)OCO3)OC2 (stereo unspecified) | n | u | u | 12.6µM | n | 24.3µM | 21.7µM | n | 21.7µM
Cc1nc(N2CCC(C(=O)NCc3cccc(Cl)c3)CC2)cc(C(F)(F)F)n1 | n | u | u | 10µM | n | 19.3µM | 19.3µM | n | 17.2µM
Cc1ccccc1Oc1c(CCC(=O)NCC2CC2)c(C)nn1-c1ccc(F)cc1 | n | 25.1µM | u | u | n | u | u | n | u
CC(=O)N1CCN(C(=O)c2ccc3oc(-c4ccnc(Cl)c4)nc3c2)CC1 | x | n | n | x | n | x | x | x | x
O=C(c1ccccc1F)N1CCN(c2ccc3nnc(-c4ccccc4)n3n2)CC1 | x | u | n | x | x | x | x | x | x
O=[S+]([O-])(c1cccs1)N1CCCC2(CC(Cc3ccccc3)=NO2)C1 (stereo unspecified) | n | n | u | n | n | x | x | x | x
Cc1cc(F)ccc1NC(=O)c1cc2n(n1)CC(c1ccc(Cl)cc1)OC2 (stereo unspecified) | n | u | u | 15.8µM | n | 27.3µM | 21.7µM | n | 24.3µM
COc1ccc(CCC(=O)N2CCCCCCN(C)C(=O)[C@@H]3CCC[C@@H]32)cc1 | n | n | n | n | n | x | x | x | x
O=C(c1cccc(Cl)c1)N1CCN(C(=O)c2nc3cccnc3n(CCc3ccccc3)c2=O)CC1 | x | u | u | x | n | x | x | x | x
O=C1CCNCCCC(c2nc(-c3ccccc3)no2)CCN1 (stereo unspecified) | n | n | n | n | n | x | x | x | x
COc1ccccc1C(=O)N1CCN(c2nccc(Nc3ccccc3F)n2)CC1 | x | u | u | x | n | x | x | x | x
CCC(O)C(=O)N1CCc2onc(-c3ccc(-c4ccccc4)cc3)c2C1 (stereo unspecified) | n | u | u | 11µM | n | 24µM | 24µM | u | 24µM
O=C(c1ccccc1Cl)N1CCCC(C(=O)N2CCCC(c3nc4ncccc4[nH]3)C2)C1 (stereo unspecified) | x | n | n | x | n | x | x | x | x
CCOc1ccc(CC(=O)N2CCC(Cc3nc(-c4ccccc4)no3)CC2)cc1 | n | u | 22µM | 16µM | n | 14µM | 17µM | n | 12µM
C=CCN(C)C(=O)CC1COc2ccc(C(=O)N(C)C)cc2N1C (stereo unspecified) | n | n | n | n | n | n | n | n | n
CC(=O)N1CCN(Cc2nc3c(n2Cc2ccccc2)C(=O)N(Cc2cccc(Cl)c2)CCN3)CC1 | n | n | u | n | n | x | x | x | x
COc1ccc(-c2cccc(C(=O)N3CCC(NC(C)=O)CC3)c2)nn1 | x | n | n | x | x | x | x | x | x
Clc1cnccc1CN1CCNc2cnc(-c3ccccc3)cc2C1 | n | u | u | 28µM | n | 31µM | 35µM | n | 31µM
O=C(Nc1ccc(Oc2ccccc2)cc1)O[C@@H]1CO[C@H]2[C@@H]1OC[C@@H]2n1nnnc1SC1CCCC1 | n | u | 25µM | 10µM | n | 17µM | 17µM | n | 14µM
CC1=NS(=O)(=O)N(C)C=C1C(=O)OCc1nc(-c2cccs2)no1 | n | n | n | u | n | 24µM | u | n | 22µM
CC(C)NC(=O)N1C2CCC1CN(c1ccc(C(F)(F)F)cc1)C2 | x | u | u | x | n | 21µM | 19µM | n | 15µM
SMILES | FLuc inh | 3T3 cytotox | HEK293 tox | NPR1 antag | GPT2 inhibitor | Npr1 antag conf | NPR2 antag | FLuc counter | GloSensor ctrl
Cc1noc(C)c1-c1cc2cc(C(C)C)oc2c(NCc2cccnc2)n1 | n | u | u | n | n | x | x | x | x
CNC(=O)c1cc(C)nc2onc(C3CCN(C(=O)c4ccc(OC)cc4)CC3)c12 | x | n | n | x | x | x | x | x | x
CC1=C[C@@H](CN2CCC(C(N)=O)CC2)[C@H](C(C)C)C[C@H]1Cc1nnc(-c2ccccc2F)o1 | n | u | u | n | n | x | x | x | x
CC1=C(C(=O)Nc2ccccc2)C(c2cccc(C)c2)N2C(CC(=O)NC3CC3)=CSC2=N1 (stereo unspecified) | n | u | u | u | n | u | u | n | u
CC(C)CN(C)C(=O)c1cc(-c2cnn(C(C)C)c2)nc2cc(F)ccc12 | u | u | n | n | n | x | x | x | x
COc1ccc(OC)c(S(=O)(=O)N[C@H]2CO[C@H]3[C@@H]2OC[C@H]3OC(=O)Nc2cccc(C(F)(F)F)c2)c1 | n | u | u | 13µM | n | 27µM | 22µM | n | 27µM
N#Cc1ccc(NC(=S)N[C@H]2CO[C@H]3[C@@H]2OC[C@H]3OC(=O)Nc2ccccc2)cc1 | n | u | 35µM | 22µM | n | 18µM | 22µM | n | 18µM
Cc1cc(C(=O)Nc2cccc(-c3nnc4n3CCCC4)c2)n[nH]1 | n | n | n | u | n | u | u | n | u
CC1(C)[C@H](Cc2cc(CN3CCN(c4ccccc4)CC3)on2)C[C@@H]1NC(=O)Nc1ccc(F)cc1 | n | u | u | 13µM | u | 19µM | 22µM | n | 19µM
O=C(Cc1cccc(F)c1)N1CCC2(CC1)N=C(c1ccc(Cl)cc1)NO2 | n | u | u | u | n | 24µM | u | n | 24µM
